High-throughput results from PubChem BioAssay.
LYPLA1 counter: counter-screen for PME1 inhibitors: inhibitors of human LYPLA1; O75608; recombinant LYPLA1, FP-Rh probe fluorescence polarization; inhibition, % at 5.9 µM; actives 0.16% (n = 320,000); AID 2174;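 active = inhibition above the mean of all tested compounds plus 3 SD, set per campaign, cut at about 14% in these data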;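 also: inhibitors block serine hydrolase probe labeling of LYPLA1 so polarization falls; 0% = enzyme with DMSO and 100% = wells lacking LYPLA1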
LYPLA2 inh: blocks human lysophospholipase 2, a PME1 counter-screen | O95372 | recombinant LYPLA2, FP-Rh probe fluorescence polarization | inhibition, % at 5.9 µM | actives 0.38% (n = 320,000);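 active = inhibition above the screen-wide mean plus 3 SD, limit set per campaign, cut at about 26% in these data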;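 also: 0% = LYPLA2 with DMSO and 100% = wells lacking LYPLA2 enzyme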
PAFAH2 inh: PAFAH2 (human) inhibition; Q99487; recombinant PAFAH2, FP-rhodamine activity probe, fluorescence polarization; inhibition, % at 3.39 µM; actives 0.99% (n = 340,000); AID 492956;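 active = inhibition above the mean over all tested compounds plus 3 SD, cut at about 30% in these data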;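 also: inhibitors block probe labeling of enzyme so polarization drops; 0% = enzyme with DMSO and 100% = wells lacking PAFAH2 protein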
PAFAH1B2 FP inh: inhibitors of human PAFAH1B2 | inhibition, % at 3.39 µM | actives 1.2% (n = 340,000) | recombinant PAFAH1B2, FP-rhodamine activity probe, fluorescence polarization | P68402;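 active = inhibition above the mean of all tested compounds plus 3 SD, cut at about 24% in these data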;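 also: 0% = enzyme with DMSO and 100% = wells lacking PAFAH1B2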
Target sequence (P68402 whole entry, looked up): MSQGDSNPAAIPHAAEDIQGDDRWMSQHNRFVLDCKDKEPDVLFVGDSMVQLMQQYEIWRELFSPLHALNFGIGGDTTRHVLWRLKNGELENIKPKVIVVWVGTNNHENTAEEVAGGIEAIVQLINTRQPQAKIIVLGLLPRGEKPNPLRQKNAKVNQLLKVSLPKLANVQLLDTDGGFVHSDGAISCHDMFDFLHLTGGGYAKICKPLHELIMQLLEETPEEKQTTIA
PAFAH1B3 FP inh: inhibitors of human PAFAH1B3. Q15102. recombinant PAFAH1B3, FP-rhodamine probe, fluorescence polarization. inhibition, % at 3.39 µM. actives 0.28% (n = 340,000). AID 492972;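 active = inhibition above the screen-wide average of all tested compounds plus 3 SD, cut at about 25% in these data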;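 also: 0% = enzyme with DMSO only and 100% = wells lacking PAFAH1B3 protein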
Target sequence (Q15102 whole entry, looked up): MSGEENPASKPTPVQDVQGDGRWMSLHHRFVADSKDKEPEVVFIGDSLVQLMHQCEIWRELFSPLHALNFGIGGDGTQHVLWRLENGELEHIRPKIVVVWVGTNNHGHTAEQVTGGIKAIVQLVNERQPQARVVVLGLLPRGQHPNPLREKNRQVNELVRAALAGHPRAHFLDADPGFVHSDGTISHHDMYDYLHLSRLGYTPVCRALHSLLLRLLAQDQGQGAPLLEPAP
pPAFAH inh: pPAFAH (human) enzyme inhibition. recombinant pPAFAH, FP-rhodamine probe fluorescence polarization. inhibition, % at 3.39 µM. actives 1.5% (n = 330,000);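 active = inhibition above the mean inhibition across the screen plus 3 SD, cut at about 25% in these data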;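 also: inhibitors block binding of the rhodamine activity-based probe so polarization drops; 0% = enzyme with DMSO and 100% = wells lacking pPAFAH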
pPAFAH FP conf: confirmation of human plasma PAF acetylhydrolase (pPAFAH) inhibitors. shares compounds with pPAFAH inh. recombinant pPAFAH, FP-Rh probe fluorescence polarization. inhibition, % at 3.39 µM. actives 72% (n = 2,300). AID 463230;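 active = mean inhibition of the triplicate above the hit cutoff set for the earlier primary screen, cut at about 25% in these data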;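 also: 0% = enzyme with DMSO and 100% = wells lacking pPAFAH enzyme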
Active calls of the source: *; x = not tested or not shown. Only some compounds are listed: those with a hit (about 2.9% of all), similar ones and a draw of the others.

SMILES	LYPLA1 counter	LYPLA2 inh	PAFAH2 inh	PAFAH1B2 FP inh	PAFAH1B3 FP inh	pPAFAH inh	pPAFAH FP conf
O=C(COC(=O)c1n[nH]c2ccccc12)NC(=O)NC1CCCCC1	-1	-6	4	2	7	-3	x
COc1cc2c(cc1OC)C(C)N(C(=O)c1cc3c(=O)oc4ccc(C)cc4c3s1)CC2 (stereo unspecified)	2	1	-7	-2	10	-2	x
CCC(C)C(N)C1=NC(C(=O)N[C@@H](CC(C)C)C(=O)N[C@H](CCC(=O)O)C(=O)N[C@H](C(=O)N[C@H]2CCCCNC(=O)[C@H](CC(N)=O)NC(=O)[C@@H](CC(=O)O)NC(=O)[C@H](Cc3cnc[nH]3)NC(=O)[C@@H](Cc3ccccc3)NC(=O)[C@H]([C@@H](C)CC)NC(=O)[C@@H](CCCN)NC2=O)[C@@H](C)CC)CS1 (stereo partly specified)	x	x	7	5	7	x	x
COc1cc(NC(=O)c2ccccc2)c(OC)cc1NC(=O)Cc1cccs1	-7	-9	x	x	x	46*	21
O=C(CSCc1ccccc1Cl)Nc1ccc2c(c1)OCCO2	-2	5	5	5	4	1	x
O=c1cc(-c2ccc(O)c(-c3c(O)cc(O)c4c(=O)cc(-c5ccc(O)cc5)oc34)c2)oc2cc(O)cc(O)c12	-22	-35	38*	36*	54*	62*	71*
Cc1ccc(/C=C/C(=O)c2ccccc(=O)c2O)c(C)c1	-2	-3	21	-5	4	69*	14
CCC(C)c1ccc(OCC(=O)Nc2cccc(C(=O)Nc3ccc(C(=O)O)cc3)c2)cc1 (stereo unspecified)	-22	-39	-18	-1	-9	-21	x
CSc1cccc(NC(=O)C2CCCN(S(=O)(=O)c3cnc[nH]3)C2)c1 (stereo unspecified)	x	x	-7	1	-3	x	x
O=C(Nc1nc(-c2ccco2)c(-c2ccco2)s1)c1c(F)cccc1Cl	-17	-21	24	0	8	48*	16
O=C1/C(=C2\C(=O)N(Cc3ccc(F)cc3)c3ccccc32)SC(=S)N1CCS(=O)(=O)O	0	-7	-1	4	5	6	x
Cc1cccc(N2CCN(C(=O)c3ccc4nc(N5CCCCC5)sc4c3)CC2)c1C	-3	1	-2	0	-3	40*	9
COc1ccc(CCNC(=O)c2cc(-c3ccco3)nc3ccccc23)cc1	-8	-5	x	x	x	36*	15
COc1cc(C(=O)OCC(=O)NCc2ccco2)cc(OC)c1OC	4	4	3	8	8	2	x
O=C(COC(=O)c1ccc2[nH]c3c(c2c1)CCCC3)Nc1ccccc1	-13	-12	77*	3	-2	43*	41*
CNc1ccc(Br)cc(C(=O)/C=C/c2ccc3c(c2)OCO3)c1=O	5	11	31*	-1	5	45*	28*
COc1ccc(S(=O)(=O)N[C@@H](Cc2ccccc2)C(=O)N2CC[C@@]3(O)CCCC[C@H]3C2)cc1	-1	-1	-3	-1	1	-8	x
COC(=O)[C@H](C)N(Cc1ccc(Cl)c(Cl)c1)S(=O)(=O)CCN1CCN(c2ccccc2)CC1	x	x	0	2	4	2	x
O=C(CCCSc1ccc(Cl)cc1)Nc1cc(S(=O)(=O)N2CCOCC2)ccc1O	-1	-5	79*	63*	2	91*	89*
COc1ccc(CNc2nc(Cl)c(C#N)s2)cc1	-4	1	4	5	3	3	x
CCN(CC)c1ccc2c(C)c(Cl)c(=O)oc2c1	3	0	2	4	2	8	x
CCn1c2ccccc2c2cc(NC(=O)N3CCOCC3)ccc21	1	-5	3	0	7	-2	x
CCOc1ccc(-c2ccc(/C=C3/C(=N)N4C(C)=CSC4=NC3=O)o2)c([N+](=O)[O-])c1	-9	-12	18	4	4	45*	37*
COc1ccc(Br)cc1/C=c1\sc2nc(-c3ccco3)nn2c1=O	-6	-4	0	-6	-5	44*	20
COC(=O)c1ccc(-n2c(C)cc(/C=N/Nc3nc(C)cc(=O)[nH]3)c2C)cc1	4	6	4	1	7	67*	89*
SMILES	LYPLA1 counter	LYPLA2 inh	PAFAH2 inh	PAFAH1B2 FP inh	PAFAH1B3 FP inh	pPAFAH inh	pPAFAH FP conf
Cc1ccc(S(=O)(=O)c2cc(OC(=O)c3ccco3)ccc2OC(=O)c2ccco2)cc1	-3	-5	9	3	0	0	x
Cc1c(Br)c(=O)oc2c(Br)c(O)c(O)cc12	5	3	83*	51*	47*	63*	81*
CCOc1ccccc1CNC(=O)C(C)n1nc(C)c2c(C)n(-c3ccccc3)nc2c1=O (stereo unspecified)	5	8	-1	1	3	58*	0
COc1ccc(CNc2ncnc3c2[nH]c2cc(OC)c(OC)cc23)cc1	-13	-9	12	11	19	36*	22
COc1cc(/C=N/NC(=O)C(Cc2c[nH]c3ccccc23)NC(=O)OCc2ccccc2)cc([N+](=O)[O-])c1O (stereo unspecified)	-4	0	26	43*	14	46*	52*
CCOC(=O)C1CCCN(C(=O)c2cc(-c3ccco3)nc3ccccc23)C1 (stereo unspecified)	x	x	20	3	6	49*	40*
Nc1ncnc2oc(-c3ccco3)c(-c3ccco3)c12	-7	-4	50*	21	37*	42*	9
Cc1ccc(-n2ncc3c2CC(C)(C)CC3NC(=O)CN2CCCC2=O)cc1 (stereo unspecified)	-1	3	-12	-4	9	4	x
O=C(NNC(=O)c1cccc(-n2cccc2)c1)c1ccccc1	-2	6	-1	1	-1	1	x
O=C(/C=C/c1cc[n+](CC(=O)c2ccc3cccc4c3c2CC4)cc1)c1ccc2cccc3c2c1CC3	78*	83*	22	-5	2	71*	86*
C/C(=N\NC(=O)c1ccccc1O)C1C(=O)c2ccccc2C1=O	6	15	30*	23	28*	49*	40*
O=C(c1ccc(S(=O)(=O)N2CCCC2)cc1)N1CCCCCC1	-1	3	-8	-3	-2	6	x
CCOC(=O)C(C(=O)OCC)c1cc(Br)c2noc3c2c1C(=O)c1ccccc1-3	-4	-3	28	7	22	70*	11
O=C(COC(=O)CN1C(=O)C2CCCCC2C1=O)Nc1c(Cl)cccc1Cl (stereo unspecified)	-2	-1	3	2	11	0	x
CN(c1ccccc1)S(=O)(=O)c1ccc(NC(=O)CC(=O)c2ccccc2)cc1	x	x	-22	-8	-1	x	x
CCOC(=O)CC(=O)CSc1nc(C)nc2c1oc1ccccc12	1	-3	4	2	0	3	x
Cc1ccc(NS(=O)(=O)c2ccc3[nH]c(=O)oc3c2)cc1Cl	0	3	4	10	7	48*	58*
CCc1ccccc1OCC(=O)Nc1cc(S(=O)(=O)N(CC)CC)ccc1N1CCOCC1	-3	-2	-11	-1	-1	49*	10
CC(C)CNS(=O)(=O)c1ccc(CCC(=O)N2CCN(c3ccccc3)CC2)cc1	1	-1	11	-4	2	23	x
